Measurements taken from PubChem BioAssay (NCATS).
Results filed as inconclusive are left out. Activity calls are given as the source filed them. Calls come from the whole dose curve; as a rule, active = well fitted curve in the direction sought with a large enough effect in the signal ratio, with a control signal flat (not every such curve was filed as active); inconclusive = small, poorly fitted or top-dose-only effect, or a change in a side signal; inactive = no such curve, though single readings can be large or run the other way; the % refers to the signal ratio.

Test: qHTS Assay for Identification of Small Molecule Inducers of Hypoxia Response (AID 2120); note: 0% is about no effect
Settings: hypoxia response reporter cells, beta-lactamase ratio readout; series mostly up to 104 µM; activation: at the top concentration
Description: NIH Chemical Genomics Center [NCGC]
NIH Molecular Libraries Screening Centers Network [MLSCN]
National Institutes of Environmental Health Sciences [NIEHS]
National Toxicology Program [NTP]
Hypoxia-inducible factor-1 (HIF-1) is the major hypoxia-regulated transcription factor that controls cellular responses to low oxygen concentration. HIF-1 is composed of two subunits: hypoxia responsive HIF-1a and constitutively expressed HIF-1b, which is also known as aryl hydrocarbon receptor nuclear translocator. During hypoxic conditions, HIF-1a heterodimerizes with HIF-1b and translocates into the nucleus where the HIF-1 complex binds to the hypoxia-response element (HRE) and activates expression of target genes such as VEGF (vascular endothelial growth factor). The HIF-1 pathway is essential to normal growth and development, and is involved in the pathophysiology of cancer, inflammation, and ischemia.
Using a beta-lactamase reporter-gene under control of the hypoxia response element, a cell-based assay [CellSensor(TM) HRE-bla ME-180 developed by Invitrogen Corp.] was used to measure hypoxia-induced signaling. Library compounds were measured for their ability to induce the reporter gene activity. Compounds were screened in a titration series in 1536-well format. The inducers were identified based on the AC50 values derived from the screening data.
NCGC Assay Protocol Summary
2500 cells/5uL in Opti-MEM medium containing 0.5% dialyzed FBS, 0.1 mM NEAA, 1 mM sodium pyruvate and 10 mM HEPES was dispensed into 1536-well plates and cells were cultured at 37 degrees Celsius for 4-5 hours and then 23 nL of compounds or DMSO were delivered to each well using a pin tool. The plates were incubated at 37 degrees Celsius for 17 hours. 1 uL of CCF4-dye mixture was added to each well. After incubated at room temperature for 2.5 hours the plates were measured on an EnVision plate reader at Excitation 405nm, Emission1=460nm and Emission 2=530nm. The %Activity was determined from the ratio of 460nm/530nm.

| SMILES | activation | outcome |
| --- | --- | --- |
| CCCCCCCC/C=C\CCCCCCCC(=O)O | -0.595% (inactive) |  |
| Cc1ccccc1 |  | inactive |
| CC(C)=O | -0.297% (inactive) |  |
| CCOC(C)=O | 0.058% (inactive) |  |
| CC1=C2[C@@H]([C@H](C)CC[C@H]2/C=C(\C)C(=O)O)[C@H](O)C1 | 0.202% (inactive) |  |
| Nc1ccn([C@H]2CS[C@@H](CO)O2)c(=O)n1 | -0.36% (inactive) |  |
| CCCCCCCC(=O)O |  | inactive |
| CC1=C(/C=C/C(C)=C/C=C/C(C)=C/CO)C(C)(C)CCC1 | 1.85% (inactive) |  |
| IC(I)I | 0.725% (inactive) |  |
| CCCCC/C=C\C/C=C\CCCCCCCC(=O)O | 0.121% (inactive) |  |
| CC(O)CO (configuration not stated) |  | inactive |
| O=S(=O)(O)O |  | inactive |
